Common to all, as to assay: DAPPL (digital affinity profiling via proximity ligation, sequencing); 10 mM Tris-HCl pH 7.5, 50 mM NaCl, 1 mM DTT, 4% glycerol, room temperature, 30 min; GST-TFs on glutathione beads, 16-mer random dsDNA library, 0.1% formaldehyde crosslink after washing; high values mean tight binding
The target in one experiment is T1, FEV (Homo sapiens, UniProt Q99581 1-238).
T1 sequence: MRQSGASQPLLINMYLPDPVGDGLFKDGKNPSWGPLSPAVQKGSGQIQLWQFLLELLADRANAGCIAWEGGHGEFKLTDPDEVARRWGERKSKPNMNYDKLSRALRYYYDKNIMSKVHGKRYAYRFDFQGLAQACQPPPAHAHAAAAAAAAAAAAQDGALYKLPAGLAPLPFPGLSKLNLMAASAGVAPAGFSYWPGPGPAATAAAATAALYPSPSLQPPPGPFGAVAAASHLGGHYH
The conditions noted are these: protein: recombinant; tags: N-terminal GST; dsDNA, one strand shown. In a few lines:
(§1)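 Sequencing on an Illumina NextSeq500 followed washing, crosslinking with 0.1% formaldehyde, proximity ligation (BsaI/T4 ligase, 1 h, 37 °C) and PCR amplification of pools that had been incubated for 30 min at room temperature with 200 nmole of a random double-stranded 16-mer DNA library in Tris/NaCl/DTT/glycerol buffer. Each pool held DNA-barcoded human transcription factors, expressed in yeast as GST fusions and captured on glutathione beads, plus a tag-only sample. Binding signal is a hexamer's read frequency for a factor divided by its frequency in the tag-only sample.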

A further experiment has as its target ETV5 (Homo sapiens, UniProt P41161 1-510). The conditions noted are these: protein: recombinant; tags: N-terminal GST; dsDNA, one strand shown. In a few lines: as §1
A further experiment deals with HSF1 (Homo sapiens, UniProt Q00613 1-529). The settings on record: protein: recombinant; tags: N-terminal GST; chain copies: 3; dsDNA, one strand shown. In a few lines:
as §1

Another experiment has as its target T2, SPIC (Homo sapiens, UniProt Q8N5J4 1-248).
T2 sequence: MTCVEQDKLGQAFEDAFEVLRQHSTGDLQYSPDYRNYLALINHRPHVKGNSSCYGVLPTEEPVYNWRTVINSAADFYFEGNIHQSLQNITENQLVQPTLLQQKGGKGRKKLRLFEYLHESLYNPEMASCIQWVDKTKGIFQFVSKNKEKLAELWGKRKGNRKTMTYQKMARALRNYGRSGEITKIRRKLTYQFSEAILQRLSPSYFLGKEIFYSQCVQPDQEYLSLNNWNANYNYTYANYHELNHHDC
The settings on record: protein: recombinant; tags: N-terminal GST; dsDNA, one strand shown. In a few lines: as §1

In a further experiment the target is ELF4 (Homo sapiens, UniProt Q99607 1-663). The settings on record: protein: recombinant; tags: N-terminal GST; dsDNA, one strand shown. A digest of the protocol:
as §1

The target in the next experiment is T3, ELK4 (Homo sapiens, UniProt P28324-2 1-405).
T3 sequence: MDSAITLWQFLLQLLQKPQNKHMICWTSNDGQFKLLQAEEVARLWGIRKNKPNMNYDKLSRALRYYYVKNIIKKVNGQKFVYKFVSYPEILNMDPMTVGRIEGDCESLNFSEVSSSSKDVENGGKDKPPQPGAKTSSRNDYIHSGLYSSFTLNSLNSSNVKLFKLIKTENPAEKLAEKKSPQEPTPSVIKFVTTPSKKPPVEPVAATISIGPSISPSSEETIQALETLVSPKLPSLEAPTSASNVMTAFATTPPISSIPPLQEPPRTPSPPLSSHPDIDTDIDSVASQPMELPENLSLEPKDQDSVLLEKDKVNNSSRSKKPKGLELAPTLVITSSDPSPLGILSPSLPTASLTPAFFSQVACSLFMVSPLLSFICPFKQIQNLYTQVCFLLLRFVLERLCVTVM
The conditions noted are these: protein: recombinant; tags: N-terminal GST; dsDNA, one strand shown. A digest of the protocol: as §1

A further experiment addresses T4, ETV2 (Homo sapiens, UniProt O00321 1-342).
T4 sequence: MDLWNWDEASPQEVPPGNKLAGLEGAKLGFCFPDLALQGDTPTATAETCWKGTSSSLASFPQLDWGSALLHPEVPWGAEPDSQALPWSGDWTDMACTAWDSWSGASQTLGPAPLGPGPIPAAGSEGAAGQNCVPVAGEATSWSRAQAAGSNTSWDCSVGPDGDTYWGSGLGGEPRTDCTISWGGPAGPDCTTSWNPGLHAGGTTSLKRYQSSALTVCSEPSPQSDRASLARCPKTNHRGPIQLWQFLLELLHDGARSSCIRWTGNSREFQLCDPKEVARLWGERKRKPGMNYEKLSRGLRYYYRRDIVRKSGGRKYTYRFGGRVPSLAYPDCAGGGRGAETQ
The settings on record: protein: recombinant; tags: N-terminal GST; dsDNA, one strand shown. A digest of the protocol:
as §1

The target of another experiment is T5, ELF3 (Homo sapiens, UniProt P78545 1-371).
T5 sequence: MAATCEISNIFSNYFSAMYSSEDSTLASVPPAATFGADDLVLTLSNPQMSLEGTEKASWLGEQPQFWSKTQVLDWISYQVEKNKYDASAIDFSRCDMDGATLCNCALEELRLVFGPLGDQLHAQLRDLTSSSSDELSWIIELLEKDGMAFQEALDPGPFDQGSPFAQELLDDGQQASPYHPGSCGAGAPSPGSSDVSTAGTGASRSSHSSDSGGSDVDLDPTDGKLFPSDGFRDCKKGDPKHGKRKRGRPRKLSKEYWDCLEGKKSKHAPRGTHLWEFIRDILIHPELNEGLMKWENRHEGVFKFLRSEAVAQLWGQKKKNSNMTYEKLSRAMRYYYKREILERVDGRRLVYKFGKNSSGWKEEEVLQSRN
The settings on record: protein: recombinant; tags: N-terminal GST; dsDNA, one strand shown. A digest of the protocol:
as §1

A further experiment deals with CRX (Homo sapiens, UniProt O43186 1-299). The settings on record: protein: recombinant; tags: N-terminal GST; dsDNA, one strand shown. In a few lines: as §1
Sequence of CRX (O43186 whole entry): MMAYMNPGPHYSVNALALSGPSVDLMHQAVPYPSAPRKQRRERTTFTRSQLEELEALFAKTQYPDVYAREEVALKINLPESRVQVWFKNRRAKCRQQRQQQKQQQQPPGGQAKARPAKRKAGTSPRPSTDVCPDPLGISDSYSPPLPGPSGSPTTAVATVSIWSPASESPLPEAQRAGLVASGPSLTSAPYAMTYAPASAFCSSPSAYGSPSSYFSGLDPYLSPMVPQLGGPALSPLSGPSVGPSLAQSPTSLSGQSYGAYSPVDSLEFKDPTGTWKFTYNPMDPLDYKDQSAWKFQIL
The next experiment deals with ETV1 (Homo sapiens, UniProt P50549 1-477). The conditions noted are these: protein: recombinant; tags: N-terminal GST; dsDNA, one strand shown. In a few lines:
as §1

In the next experiment the target is T6, ERF (Homo sapiens, UniProt P50548 1-548).
T6 sequence: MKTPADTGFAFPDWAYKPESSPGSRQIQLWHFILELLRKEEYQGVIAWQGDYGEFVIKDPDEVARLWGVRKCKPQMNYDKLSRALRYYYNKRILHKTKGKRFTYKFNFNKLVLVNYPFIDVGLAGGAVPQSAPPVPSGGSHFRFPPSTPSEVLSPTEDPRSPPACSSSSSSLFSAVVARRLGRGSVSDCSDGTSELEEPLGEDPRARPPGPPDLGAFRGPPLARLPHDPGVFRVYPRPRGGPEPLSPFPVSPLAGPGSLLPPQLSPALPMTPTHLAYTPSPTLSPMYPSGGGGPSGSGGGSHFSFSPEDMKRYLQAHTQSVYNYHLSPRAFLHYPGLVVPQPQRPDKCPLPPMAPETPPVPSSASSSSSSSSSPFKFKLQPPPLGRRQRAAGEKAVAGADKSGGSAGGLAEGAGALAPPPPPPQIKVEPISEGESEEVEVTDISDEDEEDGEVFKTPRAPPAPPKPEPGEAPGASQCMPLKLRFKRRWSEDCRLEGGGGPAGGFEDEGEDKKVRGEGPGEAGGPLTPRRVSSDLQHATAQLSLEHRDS
The conditions noted are these: protein: recombinant; tags: N-terminal GST; dsDNA, one strand shown. A digest of the protocol:
as §1

In the next experiment the target is T7, ETV3L (Homo sapiens, UniProt Q6ZN32 1-361).
T7 sequence: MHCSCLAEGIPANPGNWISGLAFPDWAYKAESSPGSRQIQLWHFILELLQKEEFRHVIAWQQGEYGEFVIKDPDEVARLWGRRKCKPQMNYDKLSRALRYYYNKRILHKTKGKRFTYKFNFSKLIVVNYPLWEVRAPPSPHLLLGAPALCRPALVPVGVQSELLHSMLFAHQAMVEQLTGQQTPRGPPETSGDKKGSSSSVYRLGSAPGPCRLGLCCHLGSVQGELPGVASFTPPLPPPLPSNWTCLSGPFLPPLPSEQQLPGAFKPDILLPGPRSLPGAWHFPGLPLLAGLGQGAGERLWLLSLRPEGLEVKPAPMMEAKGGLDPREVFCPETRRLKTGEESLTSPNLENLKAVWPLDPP
The settings on record: protein: recombinant; tags: N-terminal GST; dsDNA, one strand shown. In a few lines: as §1

The target in a further experiment is T8, ETS2 (Homo sapiens, UniProt P15036 1-469).
T8 sequence: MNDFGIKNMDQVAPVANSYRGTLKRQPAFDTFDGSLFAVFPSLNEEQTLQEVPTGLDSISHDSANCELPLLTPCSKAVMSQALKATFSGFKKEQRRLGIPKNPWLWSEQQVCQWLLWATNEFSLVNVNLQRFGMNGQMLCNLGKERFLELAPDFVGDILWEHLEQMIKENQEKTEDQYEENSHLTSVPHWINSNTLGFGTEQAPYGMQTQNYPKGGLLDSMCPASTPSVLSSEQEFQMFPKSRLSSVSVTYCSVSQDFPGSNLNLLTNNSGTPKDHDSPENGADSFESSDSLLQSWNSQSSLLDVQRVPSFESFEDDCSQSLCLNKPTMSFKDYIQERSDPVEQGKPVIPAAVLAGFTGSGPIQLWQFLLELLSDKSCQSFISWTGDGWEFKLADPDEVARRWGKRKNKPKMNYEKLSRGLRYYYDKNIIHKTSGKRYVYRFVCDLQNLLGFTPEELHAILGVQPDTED
The conditions noted are these: protein: recombinant; tags: N-terminal GST; dsDNA, one strand shown. In a few lines: as §1

Another experiment deals with T9, SPDEF (Homo sapiens, UniProt O95238 1-335).
T9 sequence: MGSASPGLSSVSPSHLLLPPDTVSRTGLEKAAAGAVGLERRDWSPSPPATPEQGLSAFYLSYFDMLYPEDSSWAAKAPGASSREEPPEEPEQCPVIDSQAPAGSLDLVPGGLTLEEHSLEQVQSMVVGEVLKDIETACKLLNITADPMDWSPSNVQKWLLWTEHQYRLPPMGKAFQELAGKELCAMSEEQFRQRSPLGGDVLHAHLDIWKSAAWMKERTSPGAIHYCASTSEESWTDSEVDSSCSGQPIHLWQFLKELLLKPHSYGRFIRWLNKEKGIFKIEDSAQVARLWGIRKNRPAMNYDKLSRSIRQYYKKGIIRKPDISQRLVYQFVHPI
The settings on record: protein: recombinant; tags: N-terminal GST; dsDNA, one strand shown. A digest of the protocol: as §1

The next experiment addresses T10, ETV7 (Homo sapiens, UniProt Q9Y603 1-341).
T10 sequence: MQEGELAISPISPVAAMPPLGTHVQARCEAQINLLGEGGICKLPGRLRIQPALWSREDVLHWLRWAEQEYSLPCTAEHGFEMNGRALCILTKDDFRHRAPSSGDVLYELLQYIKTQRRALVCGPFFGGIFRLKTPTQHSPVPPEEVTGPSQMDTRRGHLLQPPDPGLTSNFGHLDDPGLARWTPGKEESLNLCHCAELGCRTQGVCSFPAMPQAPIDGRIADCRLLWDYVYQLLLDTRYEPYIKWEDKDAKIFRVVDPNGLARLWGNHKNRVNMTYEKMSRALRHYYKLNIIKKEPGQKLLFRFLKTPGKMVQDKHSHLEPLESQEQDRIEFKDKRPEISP
The conditions noted are these: protein: recombinant; tags: N-terminal GST; dsDNA, one strand shown. In a few lines: as §1

In another experiment the target is T11, ELF5 (Homo sapiens, UniProt Q9UKW6-2 1-255).
T11 sequence: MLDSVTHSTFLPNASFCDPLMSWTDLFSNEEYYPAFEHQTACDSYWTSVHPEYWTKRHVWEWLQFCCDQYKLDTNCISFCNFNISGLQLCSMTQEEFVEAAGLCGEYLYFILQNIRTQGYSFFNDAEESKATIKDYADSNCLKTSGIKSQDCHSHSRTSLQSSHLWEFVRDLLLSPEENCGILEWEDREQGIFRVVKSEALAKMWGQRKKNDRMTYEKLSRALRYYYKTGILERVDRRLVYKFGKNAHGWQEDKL
The conditions noted are these: protein: recombinant; tags: N-terminal GST; dsDNA, one strand shown. A digest of the protocol: as §1

The next experiment has as its target T12, ETV3 (Homo sapiens, UniProt P41162-2 1-143).
T12 sequence: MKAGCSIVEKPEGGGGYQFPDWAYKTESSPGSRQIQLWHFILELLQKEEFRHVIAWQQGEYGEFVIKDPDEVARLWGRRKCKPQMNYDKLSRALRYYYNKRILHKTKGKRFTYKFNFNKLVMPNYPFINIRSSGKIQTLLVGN
The settings on record: protein: recombinant; tags: N-terminal GST; dsDNA, one strand shown. In a few lines:
as §1

The target of a further experiment is ETV6 (Homo sapiens, UniProt P41212 1-452). The conditions noted are these: protein: recombinant; tags: N-terminal GST; dsDNA, one strand shown. In a few lines: as §1
Sequence of ETV6 (P41212 whole entry): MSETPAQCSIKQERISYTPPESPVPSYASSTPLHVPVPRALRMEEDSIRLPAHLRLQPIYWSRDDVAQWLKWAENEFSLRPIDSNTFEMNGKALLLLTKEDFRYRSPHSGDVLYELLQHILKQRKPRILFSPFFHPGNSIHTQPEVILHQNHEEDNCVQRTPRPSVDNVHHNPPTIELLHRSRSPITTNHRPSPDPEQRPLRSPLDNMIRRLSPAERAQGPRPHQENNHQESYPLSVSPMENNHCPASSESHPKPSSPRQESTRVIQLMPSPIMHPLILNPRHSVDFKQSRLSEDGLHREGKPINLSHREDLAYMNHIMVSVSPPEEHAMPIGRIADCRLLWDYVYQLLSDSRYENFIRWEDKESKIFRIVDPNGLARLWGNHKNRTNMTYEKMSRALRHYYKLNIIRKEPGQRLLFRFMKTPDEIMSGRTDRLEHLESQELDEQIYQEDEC

Sequence of HSF1 (Q00613 whole entry): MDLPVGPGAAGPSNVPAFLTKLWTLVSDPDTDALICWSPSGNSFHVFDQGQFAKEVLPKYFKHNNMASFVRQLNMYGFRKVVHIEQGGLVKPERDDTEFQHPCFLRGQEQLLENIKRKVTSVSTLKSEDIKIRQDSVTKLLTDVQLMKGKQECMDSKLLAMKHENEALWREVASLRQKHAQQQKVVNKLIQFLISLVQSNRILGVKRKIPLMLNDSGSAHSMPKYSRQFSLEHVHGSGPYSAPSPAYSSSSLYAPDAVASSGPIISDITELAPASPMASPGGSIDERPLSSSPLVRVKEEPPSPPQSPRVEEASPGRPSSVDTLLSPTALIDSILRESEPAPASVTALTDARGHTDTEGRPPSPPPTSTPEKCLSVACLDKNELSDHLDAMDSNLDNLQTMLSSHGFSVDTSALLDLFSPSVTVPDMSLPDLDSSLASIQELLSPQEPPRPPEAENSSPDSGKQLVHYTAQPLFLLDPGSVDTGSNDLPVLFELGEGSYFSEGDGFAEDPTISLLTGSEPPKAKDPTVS
Sequence of ETV1 (P50549 whole entry): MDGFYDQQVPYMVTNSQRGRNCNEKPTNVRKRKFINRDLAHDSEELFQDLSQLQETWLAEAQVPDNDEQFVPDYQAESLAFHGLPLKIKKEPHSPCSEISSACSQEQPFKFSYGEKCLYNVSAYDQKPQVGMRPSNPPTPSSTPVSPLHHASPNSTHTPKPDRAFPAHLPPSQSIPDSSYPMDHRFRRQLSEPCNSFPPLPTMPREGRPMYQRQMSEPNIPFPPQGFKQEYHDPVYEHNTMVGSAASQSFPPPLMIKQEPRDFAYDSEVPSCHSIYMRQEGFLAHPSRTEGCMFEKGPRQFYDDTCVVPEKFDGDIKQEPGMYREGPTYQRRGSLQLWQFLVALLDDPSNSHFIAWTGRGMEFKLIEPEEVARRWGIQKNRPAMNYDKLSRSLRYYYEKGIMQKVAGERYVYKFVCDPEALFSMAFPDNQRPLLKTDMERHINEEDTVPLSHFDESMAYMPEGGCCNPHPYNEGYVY
Sequence of ETV5 (P41161 whole entry): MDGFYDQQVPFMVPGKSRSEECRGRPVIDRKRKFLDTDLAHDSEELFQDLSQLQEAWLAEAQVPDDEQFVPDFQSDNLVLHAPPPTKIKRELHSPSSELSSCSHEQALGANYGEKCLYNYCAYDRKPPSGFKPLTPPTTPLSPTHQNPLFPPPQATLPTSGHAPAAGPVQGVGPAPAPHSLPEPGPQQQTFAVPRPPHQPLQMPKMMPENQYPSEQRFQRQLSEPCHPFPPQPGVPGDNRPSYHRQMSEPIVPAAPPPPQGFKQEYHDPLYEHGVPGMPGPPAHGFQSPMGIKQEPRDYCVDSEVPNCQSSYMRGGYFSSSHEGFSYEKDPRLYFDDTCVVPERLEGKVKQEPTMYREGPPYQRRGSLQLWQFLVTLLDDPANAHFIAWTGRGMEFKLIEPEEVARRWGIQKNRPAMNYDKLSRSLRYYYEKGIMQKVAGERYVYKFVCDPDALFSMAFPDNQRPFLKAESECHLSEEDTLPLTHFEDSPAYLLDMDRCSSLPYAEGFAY
Sequence of ELF4 (Q99607 whole entry): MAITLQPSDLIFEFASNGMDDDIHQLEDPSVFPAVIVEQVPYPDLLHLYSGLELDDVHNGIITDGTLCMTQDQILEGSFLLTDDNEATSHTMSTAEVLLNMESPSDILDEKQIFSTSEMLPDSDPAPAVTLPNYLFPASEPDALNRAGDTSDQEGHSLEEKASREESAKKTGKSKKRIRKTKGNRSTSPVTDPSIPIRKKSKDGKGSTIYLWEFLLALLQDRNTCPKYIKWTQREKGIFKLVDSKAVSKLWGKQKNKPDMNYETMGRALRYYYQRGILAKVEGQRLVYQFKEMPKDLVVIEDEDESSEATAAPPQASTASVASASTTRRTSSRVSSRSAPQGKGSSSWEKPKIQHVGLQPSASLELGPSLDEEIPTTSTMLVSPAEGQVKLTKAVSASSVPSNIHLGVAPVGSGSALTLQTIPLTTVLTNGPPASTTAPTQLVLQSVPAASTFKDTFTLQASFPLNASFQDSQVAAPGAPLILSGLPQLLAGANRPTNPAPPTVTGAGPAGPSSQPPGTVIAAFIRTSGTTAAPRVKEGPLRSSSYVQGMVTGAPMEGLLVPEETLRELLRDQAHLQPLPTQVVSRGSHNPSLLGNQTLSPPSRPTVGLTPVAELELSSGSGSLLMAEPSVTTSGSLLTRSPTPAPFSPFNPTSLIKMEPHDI

In the case of ACATCT, the binding signal was 1.29 fold enrichment (6-mer frequency, TF over GST control) in the experiment with FEV; 1.31 fold enrichment (6-mer frequency, TF over GST control) in the experiment with ETV5; 1.36 fold enrichment (6-mer frequency, TF over GST control) with HSF1; 1.43 fold enrichment (6-mer frequency, TF over GST control) with SPIC; 1.29 fold enrichment (6-mer frequency, TF over GST control) with ELF4; 1.4 fold enrichment (6-mer frequency, TF over GST control) in the experiment with ELK4. For the same sequence, the binding signal with ETV2 is 1.29 fold enrichment (6-mer frequency, TF over GST control); with ELF3, 1.4 fold enrichment (6-mer frequency, TF over GST control); in the experiment with CRX, 1.19 fold enrichment (6-mer frequency, TF over GST control); in the experiment with ETV1, 1.32 fold enrichment (6-mer frequency, TF over GST control); in the experiment with ERF it was 1.24 fold enrichment (6-mer frequency, TF over GST control); with ETV3L, 1.24 fold enrichment (6-mer frequency, TF over GST control). Further, the binding signal is 1.27 fold enrichment (6-mer frequency, TF over GST control) with ETS2; 1.26 fold enrichment (6-mer frequency, TF over GST control) with SPDEF; 1.49 fold enrichment (6-mer frequency, TF over GST control) with ETV7; 1.3 fold enrichment (6-mer frequency, TF over GST control) with ELF5; 1.17 fold enrichment (6-mer frequency, TF over GST control) with ETV3; 1.29 fold enrichment (6-mer frequency, TF over GST control) with ETV6.

These data come from paper PMC7862700, “An all-to-all approach to the identification of sequence-specific readers for epigenetic DNA modifications on cytosine”.
